Results on 40 molecules are retold here after PubChem BioAssay.

A number with no mark means an inactive call. The rule behind the calls is not given here.

The assay deals with Pantothenate synthetase (Mycobacterium tuberculosis (strain ATCC 25618 / H37Rv)) (UniProt P9WIL5). The assay is described as follows: Recombinant Mtb pantothenate synthetase (PanC) inhibitors, coupled enzyme, confirmatory (AID 375).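 Note: 0% = full reaction with vehicle and 100% = no enzyme background.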 The settings on record: coupled enzyme assay; at 10 µM, hits give high values.
Sequence of Pantothenate synthetase (Mycobacterium tuberculosis (strain ATCC 25618 / H37Rv)) (P9WIL5 whole entry, looked up): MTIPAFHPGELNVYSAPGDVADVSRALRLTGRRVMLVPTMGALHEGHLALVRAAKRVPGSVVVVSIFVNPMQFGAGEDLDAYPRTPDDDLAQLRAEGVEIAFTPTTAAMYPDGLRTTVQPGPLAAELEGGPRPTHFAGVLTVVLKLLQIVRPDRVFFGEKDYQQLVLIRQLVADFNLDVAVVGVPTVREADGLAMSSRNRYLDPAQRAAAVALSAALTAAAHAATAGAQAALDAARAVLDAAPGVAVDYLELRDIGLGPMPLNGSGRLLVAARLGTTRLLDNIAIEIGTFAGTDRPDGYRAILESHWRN
In the case of `Cc1ccc(S(=O)(=O)NCCCCC(NC(=O)OC(C)(C)C)C(=O)O)cc1` (stereo not given) (tested in a mixture with another compound), the inhibition was 0%.

As for `COc1cccc(NC(=O)N2CCN(C(=O)C(Cc3ccc(OC)c(OC)c3)NC(C)=O)CC2)c1` (stereo not given), the inhibition was 0%.

With `COc1cccc2cc(C(=O)n3ccc(C)n3)c(=O)oc12`, the inhibition is 1%.

In the case of `CC1=NN(c2ccccc2)C(=O)C1`, the inhibition is 0%.

`CCOC(=O)C1CCCN(C(=O)CNS(=O)(=O)c2ccc(Br)s2)C1` (stereo not given): the inhibition is 8%.

With `CCOC(=O)Nc1c(O)ccc2oc(C)c(-c3ccccc3)c12`, the inhibition was 0%.

`CCOc1ccc(S(=O)(=O)Nc2ccc(Cl)cn2)c(C)c1C`: the inhibition is 0%.

For `O=c1c2ccccc2sn1-c1ccc(S(=O)(=O)N2CCCCC2)cc1`, the inhibition is 0%.

`Cc1cc2ccccn2c1C(=O)c1ccncc1`: the inhibition was 5%.

As for `COc1ccc(CCNC(=O)C2CCN(S(=O)(=O)c3cc(OC)ccc3OC)CC2)cc1`, the inhibition was 0%.

Consider `COc1ccc2c(-c3cccnc3)cc(=O)[nH]c2c1`, for which the inhibition is 6%.

For the molecule `CC(=O)c1c(C)[nH]c(C(=O)NC2=NCCS2)c1C`, the inhibition was 0%.

With `Cn1c(=O)c2c(ncn2CCO)n(C)c1=O`, the inhibition was 1%.

In the case of `CCOC(=O)C1C(=O)N(C(=O)c2ccc(OC)cc2)CC1c1ccccc1` (stereo not given), the inhibition was 0%.

Regarding `CCN(Cc1ccccc1)C(c1ccncc1)c1nnnn1C(C)(C)C` (stereo not given), the inhibition is 0%.

As to `CCOc1ccc2oc(-c3ccccc3)c(C(=O)N3CCN(CCO)CC3)c2c1`, the inhibition is 0%.

Regarding `Cc1cccc2cc(CN(CCCO)C(=O)Nc3ccc(Cl)cc3)c(=O)[nH]c12`, the inhibition is 5%.

Take `O=C(NCc1cccs1)c1cc2c(s1)CS(=O)(=O)C2`: the inhibition was 1%.

On to `Cc1cccnc1NC(=O)CCCN1C(=O)c2ccccc2C1=O`, for which the inhibition is 0%.

With `COc1ccc(CCNC(=O)c2cnn3ccccc23)c(OC)c1OC`, the inhibition was 4%.

`CCOC(=O)C1=C(N)OC2=C(C(=O)CC(C)(C)C2)C1c1ccoc1` (stereo not given): the inhibition was 0%.

For `CSc1nsc(SCC(=O)N2CCc3ccccc32)n1`, the inhibition was 8%.

For `Cc1ccccc1Nc1cc2ccccc2c(=O)[nH]1`, the inhibition was 2%.

For `CCn1ncc(C2=NOC(C(=O)NCc3ccc(Cl)cc3)C2)c1C` (stereo not given), the inhibition was 0%.

For `CCOC(=O)COc1ccc(S(=O)(=O)N2CCc3ccccc3C2)cc1`, the inhibition is 0%.

As to `Cn1c(COc2ccc(Cl)cc2)nnc1SCC(=O)NC1CCCCC1`, the inhibition was 0%.

Consider `O=C(Nc1ccccc1)N(O)c1ccc(Cl)cc1`, for which the inhibition was 4%.

For `Cc1ccc(Cl)cc1N1CCN(C(=O)CN2C(=O)c3cccc4cccc2c34)CC1`, the inhibition was 6%.

Take `COc1ccc(Cn2nnnc2CN2CCOCC2)cc1`: the inhibition was 6%.

With `CCN(c1ccc(OC)cc1)S(=O)(=O)c1ccc2c(c1)CCN2C(=O)CCC(=O)O`, the inhibition is 0%.

For `Cn1c(=O)cc(OCC(=O)NCCCN2CCN(c3cccc(Cl)c3)CC2)c2ccccc21`, the inhibition was 0%.

For `O=C(Cn1ccc2ccccc2c1=O)NCCC(=O)N1CCN(C2CCCCC2)CC1`, the inhibition is 5%.

Regarding `Cc1cc(C)nc(SCc2nnc(SCC(=O)Nc3ncc(C)s3)n2Cc2ccco2)n1`, the inhibition was 0%.

For the molecule `CC1CCN(S(=O)(=O)c2ccc(NC(=O)CSc3nnnn3C)cc2)CC1`, the inhibition is 2%.

As to `Cc1ccccc1NC(=O)CSc1nnc(Cc2cccn2C)n1-c1ccc(F)cc1`, the inhibition is 0%.

Take `Cc1c(NC(=O)c2ccc(Br)o2)c(=O)n(-c2ccccc2)n1C`: the inhibition was 0%.

With `Cc1cc(NC(=O)CSc2ccc(Cl)cc2)no1`, the inhibition was 0%.

Regarding `Cc1cc(C(F)F)n2nc(C(=O)Nc3ccc(S(=O)(=O)N4CCCCCC4)cc3)nc2n1`, the inhibition was 1%.

Turning to `CCCCOC(=O)CNc1nnc(SCC(=O)OCC)[nH]c1=O`, the inhibition was 3%.

Consider `O=c1[nH]c(CN2CCN(Cc3ccccc3)CC2)nc2sc3c(c12)CCC3`, for which the inhibition is 0%.

What is called inhibition is the change of the read-out against control, counted positive when it falls.
